The structures appear in SMILES notation. Inconclusive results are not listed. The source made the active and inactive calls. Rule for the calls, unless noted: active = hit-call score of the fitted dose curve at least 0.9, where 1 is the maximum; inactive = score below 0.9.

The results in this text go back to PubChem BioAssay (EPA / NIEHS).

Experiment [1] deals with human Thyroid Receptor alpha (THRa1), THRA (gene 7067) (UniProt P10827). Description: ATG_THRa1_TRANS: Attagene TRANS-FACTORIAL HepG2 Assay for human Thyroid Receptor alpha (THRa1) (AID 2283014; active = hit-call score of the fitted dose curve at least 0.9, where 1 is the maximum). The procedure, abridged: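 Measured here is mRNA from a GAL4-UAS reporter in transfected HepG2 cells carrying a Gal4-fused receptor, 24 h post-dose. DMSO served as negative control and baseline.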
Chain of human Thyroid Receptor alpha (THRa1), THRA (gene 7067) (P10827 whole entry, looked up, the tested form may be a part): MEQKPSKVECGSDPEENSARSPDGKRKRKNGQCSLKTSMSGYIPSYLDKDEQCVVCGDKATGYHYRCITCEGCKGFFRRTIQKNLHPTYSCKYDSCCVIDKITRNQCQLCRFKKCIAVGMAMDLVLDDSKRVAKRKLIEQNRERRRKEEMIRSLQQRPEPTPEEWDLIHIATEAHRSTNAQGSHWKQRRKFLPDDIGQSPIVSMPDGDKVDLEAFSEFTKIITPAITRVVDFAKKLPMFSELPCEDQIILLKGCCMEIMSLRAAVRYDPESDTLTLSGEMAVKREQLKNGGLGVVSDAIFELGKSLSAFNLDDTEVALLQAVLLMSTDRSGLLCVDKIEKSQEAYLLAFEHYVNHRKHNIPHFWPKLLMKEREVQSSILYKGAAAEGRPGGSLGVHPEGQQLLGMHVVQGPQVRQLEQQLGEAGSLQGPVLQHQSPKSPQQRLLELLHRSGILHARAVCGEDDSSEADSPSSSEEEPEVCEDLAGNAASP

Experiment [2] addresses human Retinoid X Receptor beta (RXRb), RXRB (gene 6257) (UniProt P28702). Description: ATG_RXRb_TRANS: Attagene TRANS-FACTORIAL HepG2 Assay for human Retinoid X Receptor beta (RXRb) (AID 2283013; active = hit-call score of the fitted dose curve at least 0.9, where 1 is the maximum). The procedure, abridged:
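Readout is reporter transcript induction after 24 h dosing. It is measured by RT-PCR of total RNA followed by fluorescent capillary electrophoresis. HepG2 liver cells carry transfected multiple reporter units driven by an exogenous RXRb-Gal4 fusion; activity is relative to DMSO.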

Read-out in experiment [3]: E-selectin (Homo sapiens) (UniProt P16581)
Put plainly: BSK_3C_Eselectin: BioMAP Diversity Plus: 3C Assay for Eselectin Biomarker Activity (AID 2283015).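 For outcome: cell surface E-selectin protein quantified by ELISA 24 h after dosing.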 The note with it: primary human endothelial cells (HUVEC); actives raise or lower the signal. The procedure, abridged: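 Endpoint derived by bidirectional fitting against DMSO vehicle; signal is ELISA-detected E-selectin from primary HUVEC at 24 h post-dosing, with parallel SRB staining (0.1% SRB, 560 nm) flagging cytotoxicity.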

Read-out in experiment [4]: Interleukin-1 alpha (IL1a), IL1A (gene 3552)
Description: BSK_BE3C_IL1a: BioMAP Diversity Plus: BE3C Assay for Interleukin-1 alpha (IL1a) Biomarker Activity (AID 2283016). The note with it: primary human bronchial epithelial cells; actives raise or lower the signal. The procedure, abridged: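 IL-1a measured by ELISA after 24 h treatment of human primary bronchial epithelial cells, with gain or loss of signal fitted versus DMSO. Parallel cultures stained with SRB gauge overt cytotoxicity.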

Read-out in experiment [5]: Monocyte Chemoattractant Protein-1 (MCP1), CCL2 (gene 6347)
Put plainly: BSK_3C_MCP1: BioMAP Diversity Plus: 3C Assay for Monocyte Chemoattractant Protein-1 (MCP1) Biomarker Activity (AID 2283017). The note with it: primary human endothelial cells (HUVEC); actives raise or lower the signal. The procedure, abridged: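 Using human vascular primary endothelium, researchers measured MCP-1 by ELISA 24 h after treatment, with DMSO serving as negative control for bidirectional fitting.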

Read-out in experiment [6]: Human Leukocyte Antigen - DR isotype (HLADR), HLA-DRA (gene 3122)
Put plainly: BSK_3C_HLADR: BioMAP Diversity Plus: 3C Assay for Human Leukocyte Antigen - DR isotype (HLADR) Biomarker Activity (AID 2283019).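 For outcome: ELISA of cell-surface HLA-DR on HUVEC 24 h after dosing.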 Conditions: primary human endothelial cells (HUVEC); actives raise or lower the signal. The procedure, abridged:
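Compound added to primary HUVEC cultures, 24 h incubation, then HLA-DR determined by ELISA; endpoint derived by bidirectional fitting relative to DMSO negative control.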

Read-out in experiment [7]: Interleukin-8 (IL8), CXCL8 (gene 3576)
Description: BSK_3C_IL8: BioMAP Diversity Plus: 3C Assay for Interleukin-8 (IL8) Biomarker Activity (AID 2283020). Conditions: primary human endothelial cells (HUVEC); actives raise or lower the signal. The procedure, abridged: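 IL-8 was measured by ELISA in HUVEC cultures 24 h after chemical dosing, with gain or loss of signal fitted relative to DMSO. Parallel SRB total-protein staining tracked overt cytotoxicity.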

Read-out in experiment [8]: Monokine induced gamma interferon (MIG), CXCL9 (gene 4283)
Put plainly: BSK_3C_MIG: BioMAP Diversity Plus: 3C Assay for Monokine induced gamma interferon (MIG) Biomarker Activity (AID 2283021).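 For AC50: MIG protein level measured by immunoassay in the treated endothelial cultures.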 The note with it: primary human endothelial cells (HUVEC); actives raise or lower the signal. The procedure, abridged:
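ELISA measurement of MIG in human umbilical vein endothelial cells 24 h after treatment. Cytotoxicity tracked by SRB staining in parallel cultures; gain or loss of signal fitted relative to DMSO.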

Chain of E-selectin (Homo sapiens) (P16581 whole entry, looked up): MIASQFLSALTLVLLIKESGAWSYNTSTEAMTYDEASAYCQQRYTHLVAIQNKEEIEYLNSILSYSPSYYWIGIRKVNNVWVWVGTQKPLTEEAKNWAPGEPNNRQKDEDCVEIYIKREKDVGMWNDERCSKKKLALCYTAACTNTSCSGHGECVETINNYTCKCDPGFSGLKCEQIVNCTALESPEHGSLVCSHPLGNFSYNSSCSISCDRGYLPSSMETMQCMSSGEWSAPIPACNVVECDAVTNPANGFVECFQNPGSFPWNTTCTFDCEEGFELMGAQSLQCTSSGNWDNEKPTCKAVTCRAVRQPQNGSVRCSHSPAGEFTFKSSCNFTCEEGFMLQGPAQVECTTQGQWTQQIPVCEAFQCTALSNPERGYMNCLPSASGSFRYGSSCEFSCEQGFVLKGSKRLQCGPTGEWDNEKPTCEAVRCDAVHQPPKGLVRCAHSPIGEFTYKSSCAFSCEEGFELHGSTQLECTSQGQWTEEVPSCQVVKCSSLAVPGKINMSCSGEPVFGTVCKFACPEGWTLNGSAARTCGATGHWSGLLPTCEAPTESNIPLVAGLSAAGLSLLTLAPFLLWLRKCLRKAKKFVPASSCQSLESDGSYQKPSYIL
Chain of human Retinoid X Receptor beta (RXRb), RXRB (gene 6257) (P28702 whole entry, looked up, the tested form may be a part): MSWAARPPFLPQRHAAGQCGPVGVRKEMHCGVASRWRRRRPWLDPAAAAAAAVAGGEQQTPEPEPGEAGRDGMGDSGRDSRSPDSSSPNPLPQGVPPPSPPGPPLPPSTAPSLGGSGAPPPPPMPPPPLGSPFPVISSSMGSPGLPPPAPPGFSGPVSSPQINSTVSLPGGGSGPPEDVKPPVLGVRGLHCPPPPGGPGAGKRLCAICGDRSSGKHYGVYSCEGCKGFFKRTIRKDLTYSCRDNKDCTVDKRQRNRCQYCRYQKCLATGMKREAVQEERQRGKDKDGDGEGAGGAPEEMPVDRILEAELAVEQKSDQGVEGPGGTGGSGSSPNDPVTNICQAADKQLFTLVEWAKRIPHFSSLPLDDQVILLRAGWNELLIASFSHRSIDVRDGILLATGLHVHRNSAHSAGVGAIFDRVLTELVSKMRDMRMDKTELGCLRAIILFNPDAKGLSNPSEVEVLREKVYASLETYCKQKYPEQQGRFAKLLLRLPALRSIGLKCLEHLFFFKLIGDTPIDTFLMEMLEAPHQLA

As for `CCOC(=O)CC`, the result in experiment [1] was inactive.

On to `c1cc(N(CC2CO2)CC2CO2)ccc1OCC1CO1` (stereo not drawn), for which the molecule was classed as inactive in experiment [1].

`CCOC(=O)Cc1cccc2ccccc12`: the half-maximal activity concentration (AC50) in experiment [2] was 89.4 µM (active). In experiment [1], the molecule was classed as inactive.

On to `Cc1ccc2oc(=O)ccc2c1`, for which the molecule was called inactive in experiment [1].

`CC(C)C(=O)C(C)C`: the molecule was classed as inactive in experiment [1], in experiment [3], in experiment [4], in experiment [5], in experiment [6] and in experiment [7]. The result in experiment [8] was inactive.

Regarding `O=C(Cl)c1cc(C(=O)Cl)cc(C(=O)Cl)c1`, the result in experiment [1] was inactive. Moreover, the concentration at half-maximal activity (AC50) in experiment [3] is 15.1 µM (active); in experiment [4], 29.5 µM (active); in experiment [5], 11.6 µM (active); in experiment [6], 10.5 µM (active); in experiment [7], 9.93 µM (active); in experiment [8] it was 29.3 µM (active).

Consider `Cc1ccc(C(C)c2ccc(C)c(C)c2)cc1C`, for which the outcome in experiment [1] was inactive.

`CC(=O)OC1C2(C)CCC(C2)C1(C)C` (stereo not drawn): the molecule was called inactive in experiment [1].

Turning to `Cn1c([N+](=O)[O-])cnc1COC(N)=O`, the call in experiment [1] was inactive.

As for `CC(=O)c1ccc2c(c1)CCCC2`, the molecule was called inactive in experiment [1].

On to `OC1OCCOC1O` (stereo not drawn), for which the call in experiment [1] was inactive.

As to `Cc1oncc1C(=O)Nc1ccc(C(F)(F)F)cc1`, the result in experiment [1] was inactive.

For the molecule `S=C(NC1CCCCC1)NC1CCCCC1`, the result in experiment [1], in experiment [3], in experiment [4], in experiment [5], in experiment [6] and in experiment [7] was inactive. In addition, in experiment [8], the result was inactive.

In the case of `CC(=O)C=CC1C(C)=CCC(C)C1(C)C` (stereo not drawn), the result in experiment [1] was inactive.

As to `C=C[Si](OC(C)=O)(OC(C)=O)OC(C)=O`, the call in experiment [1], in experiment [3], in experiment [4], in experiment [5], in experiment [6] and in experiment [7] was inactive. Also, the outcome in experiment [8] was inactive.

Consider `CC(=O)Nc1ccc2c(c1)Cc1cc(NC(C)=O)ccc1-2`, for which the call in experiment [2] and in experiment [1] was inactive.

For the molecule `CC1OC1C1CCC2(C)OC2C1` (stereo not drawn), the outcome in experiment [3], in experiment [4], in experiment [5], in experiment [6], in experiment [7] and in experiment [8] was inactive.

For `CC(C)=CCCC(C)C=O` (stereo not drawn), the molecule was called inactive in experiment [1].

On to `O=c1cc[nH]c(=S)[nH]1`, for which, in experiment [1], the call was inactive.

In the case of `CCCCCCCOC(=O)CCC`, the molecule was classed as inactive in experiment [1].

With `CO[Si](OC)(OC)c1ccccc1`, the outcome in experiment [1], in experiment [3], in experiment [4], in experiment [5], in experiment [6] and in experiment [7] was inactive. Also, in experiment [8], the result was inactive.

Regarding `COc1ccc(NC(C)=O)cc1N`, in experiment [1], the result was inactive.

On to `C=CC=CC=CCCCCC`, for which the molecule was called inactive in experiment [1], in experiment [3], in experiment [4], in experiment [5], in experiment [6] and in experiment [7]. Also, in experiment [8], the result was inactive.

As to `c1ccc(-c2ccccn2)nc1`, the molecule was called inactive in experiment [1], in experiment [3], in experiment [4], in experiment [5], in experiment [6] and in experiment [7]. Moreover, the result in experiment [8] was inactive.
